D3 ag: agonists of human D3 dopamine receptor. P35462. D3R DiscoveRx beta-arrestin cells, luminescence, 90 min. max activation, %. actives 0.58% (n = 410,000); in the data active = max activation above about 30%; note: 0% is about no effect
Target sequence (P35462 whole entry, looked up): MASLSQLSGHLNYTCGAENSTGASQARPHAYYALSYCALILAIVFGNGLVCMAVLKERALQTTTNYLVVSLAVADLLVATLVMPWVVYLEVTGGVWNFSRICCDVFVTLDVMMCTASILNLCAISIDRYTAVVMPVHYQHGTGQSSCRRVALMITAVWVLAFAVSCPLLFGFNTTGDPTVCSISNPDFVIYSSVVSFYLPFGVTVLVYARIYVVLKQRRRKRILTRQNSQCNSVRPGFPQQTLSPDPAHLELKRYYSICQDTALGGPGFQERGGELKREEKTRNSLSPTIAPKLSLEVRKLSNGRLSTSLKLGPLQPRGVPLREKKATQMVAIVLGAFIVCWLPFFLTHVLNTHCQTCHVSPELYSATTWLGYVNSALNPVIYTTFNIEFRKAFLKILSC
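Agonist-mode cell screen: cells plated at 1500/well and incubated overnight at 37 °C, then exposed to library compounds for 90 min at 37 °C. Detection reagent was added for 30–60 min at room temperature, and luminescence was read.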
TDP1 cell noCPT: qHTS for Inhibitors of human tyrosyl-DNA phosphodiesterase 1 (TDP1): qHTS in cells in absence of CPT; AID 686978, 2013; Potency, µM (series often up to 46.2 µM), without a hit: top-dose activity change, negative = growth inhibition, actives largely listed as inhibitors; actives 15% (n = 420,000); DT40 Tdp1-/- hTDP1 cells, no CPT, ATP luminescence, 48 h; note: potency is the fitted concentration of half-maximal effect; % is set by controls: 0 for no effect and ±100 for the full control effect; nearly all actives have a fitted effect of over 55% in size
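Chicken DT40 Tdp1-/- cells stably complemented with human TDP1 were seeded at 400 cells/well with DMSO in place of 20 nM camptothecin. After compound pinning, cells grew at least 48 hr at 37 °C; viability read by CellTiter-Glo luminescence.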
IL-1B inflam inh: inhibitors of inflammasome signaling (IL-1 beta secretion); THP-1 LPS/ATP IL-1B secretion, AlphaLISA, 16 h; stronger effect = lower value; activity change, % at 57.5 µM; actives 4.7% (n = 360,000); AID 743279; in the data active = activity change below about -50%; inconclusive = mostly about -30% to -49%; note: % is set by controls: 0 for no effect and ±100 for the full control effect
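THP-1 cells pretreated 1 hr with compounds (up to 57.5 uM final), then stimulated with LPS (250 ng/mL final) plus ATP (1.25 mM final); secreted IL-1B measured by AlphaLISA after 16 hr, decreased signal indicating inhibition.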
DT40 TDP1 CPT: growth inhibition of DT40 Tdp1-/-;hTDP1 cells with camptothecin (screen for TDP1 inhibitors); chicken DT40 Tdp1-/-;hTDP1 cells + 20 nM CPT, ATP luminescence, 48 h; Potency, µM (highest dose often 46.2 µM), for inactives: at the highest dose activity change, negative = growth inhibition, hits mostly inhibitors; actives 12% (n = 420,000); note: potency is the fitted concentration of half-maximal effect; % is set by controls: 0 for no effect and ±100 for the full control effect; nearly all actives have a fitted effect of over 55% in size
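Chicken DT40 Tdp1-/- cells stably complemented with human TDP1 were seeded at 400 cells/well in medium containing 20 nM camptothecin, exposed to pin-transferred compounds, and grown at 37 °C for at least 48 hr. Viability was read as ATP luminescence.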
D3 antag: blocks the human D3 dopamine receptor; actives 2.5% (n = 360,000); P35462; max response, negative = inhibition, %; D3R cells, DiscoveRx beta-arrestin luminescence, antagonist mode; stronger effect = lower value; in the data active = max response below about -50%; inconclusive = no clear call, values can overlap the other calls; note: % is set by controls: 0 for no effect and ±100 for the full control effect
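Cells expressing the human receptor were seeded at 1500 cells/well, incubated overnight at 37 degrees C in 5% CO2, then exposed to library compounds with dopamine controls for 90 minutes at 37 degrees C before luminescent detection.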
ClpP mod: qHTS Assay for Activators of ClpP; Potency, µM (doses to about 57.5 µM), without a hit: at the highest dose activity change, negative = active; actives 1.9% (n = 340,000); AID 651965, 2013; purified B. subtilis ClpP, FRET peptide cleavage, 20 min; active = well fitted falling curve with a large enough effect; inconclusive = small, poorly fitted or top-dose-only effect; inactive = no such curve, though single readings can be large or run the other way; note: potency is the fitted concentration of half-maximal effect; the source files actives as falling curves though it sought activators and does not explain the sign; nearly all actives have a fitted effect of over 65% in size
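Buffer: 100 mM Tris/HCl pH8, 100 mM KCl, 0.05% low protease BSA, 2.5% glycerol, 0.01% Tween-20. ClpP 10 microg/mL final; 20 min RT; delta FRET normalized to ADEP and DMSO controls.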
* = called active by the depositor; ? = inconclusive; . = no result shown. In the library only some 21% were active in any assay of this set; here they are far more common. Unless noted, calls come from the whole dose curve; as a rule, active = well fitted inhibition curve with a large enough effect; inconclusive = small, poorly fitted or top-dose-only effect; inactive = flat fitted curve, though single readings scatter.

SMILES | D3 ag | TDP1 cell noCPT | IL-1B inflam inh | DT40 TDP1 CPT | D3 antag | ClpP mod
O=C(NC1CCCCCC1)c1ccc(Cl)c(S(=O)(=O)N2CCOCC2)c1 | -5.1 | 29.1µM* | -9.1 | ? | -11.6 | .
CN(C)S(=O)(=O)c1ccc(C(=O)NCCSc2c(-c3ccc(Br)cc3)[nH]c3ccccc23)cc1 | 4.5 | 2.31µM* | . | 4.11µM* | . | -6.6%
Cc1cc(OCC(=O)OCC(=O)N(C)c2c(N)n(Cc3ccccc3)c(=O)[nH]c2=O)ccc1Cl | 5.5 | -6.6% | 7.8 | -14.2% | 16.3 | 0.6%
CCN(CC)CCCNC(=O)Cn1nc(N2CCN(c3ccccc3OC)CC2)ccc1=O | -9.0 | ? | . | -28.2% | . | ?
Cc1ccc(NC(=O)c2nc(S(=O)(=O)Cc3ccccc3F)ncc2Cl)cc1C | . | 2µM* | . | 0.891µM* | . | 0.7%
Cn1c(SCC(=O)NNC(=O)Cc2ccccc2)nc2ccccc2c1=O | -0.7 | 13µM* | -11.0 | 20.6µM* | -1.7 | 0.1%
Cc1ccc(CN2CCC[C@]3(N[C@H](c4ccc(C)cc4)[C@@H]4C(=O)N(Cc5ccccc5)C(=O)[C@@H]43)C2=O)cc1 | 1.0 | ? | -1.8 | ? | 12.0 | -1.1%
CN(C)c1ccc(N=Cc2nc(-c3ccccc3)oc2OC(=O)c2cccc(Br)c2)cc1 | -12.7 | 16.4µM* | ? | ? | ? | -2.0%
CC(=O)N1c2ccccc2[C@H](C)[C@H]1C | 1.3 | 3.4% | 12.5 | 5.4% | -17.5 | -1.2%
CCOC(=O)c1c(CN2CCN(CCO)CC2)n(C)c2cc(Br)c(OC)cc12 | -48.1 | ? | -11.8 | ? | -17.2 | -2.7%
CCOC(=O)c1c(Nc2ccc(OCC)cc2)nnc(-c2ccccc2)c1-c1ccccc1 | 16.3 | 20.6µM* | . | 14.6µM* | . | -1.9%
COc1ccc(C2/C=C\CC(NS(=O)(=O)c3ccc(C)cc3)CC(=O)N2Cc2ccccc2F)cc1 (centres undefined) | 6.2 | ? | -22.4 | 23.1µM* | 2.0 | -2.4%
O=C(Nc1ccc(N2CCCC2)c(Cl)c1)c1ccc([N+](=O)[O-])cc1 | -16.4 | 0.4% | -29.9 | -11.4% | ? | -0.3%
CCOc1ccc(C(CN2CCOCC2)C(C)=O)cc1OC (centres undefined) | -9.8 | 4.11µM* | -116.6* | 4.11µM* | -26.6 | -1.7%
COc1ccccc1CCCNC(=O)C1CCC(=O)N(CCc2ccc(Cl)cc2)C1 (centres undefined) | -18.5 | 23.1µM* | -51.3* | 18.4µM* | -18.2 | -2.8%
CCc1ccc(NC(=O)Cn2c(=O)n(CCCC(=O)NCc3ccc4c(c3)OCO4)c(=O)c3ccccc32)cc1 | 3.3 | ? | . | 20.6µM* | . | -7.5%
CCOC(=O)CSc1nnc([C@H](Cc2ccccc2)NC(=O)OC(C)(C)C)o1 | -1.5 | -2.8% | 6.1 | -2.0% | ? | 1.6%
Cc1ccc(Cn2c(-n3nc(C)cc3C)nc3c2c(=O)[nH]c(=O)n3C)cc1 | 2.6 | -22.7% | 3.6 | ? | -9.1 | -1.2%
COc1cccc(/C=N/NC(=O)CNC(=O)C2COc3ccccc3O2)c1O (centres undefined) | 7.0 | 3.66µM* | 195.2 | 5.8µM* | -12.7 | -11.3%
O=C(N=Nc1c(O)[nH]c2ccc(Br)cc12)c1cc(-c2cccs2)nc2ccccc12 | 0.6 | 6.51µM* | 19.9 | 4.61µM* | 13.2 | .
Cc1ccc(Nc2sc(C(=O)c3ccccc3)c(N)c2S(=O)(=O)c2ccccc2)cc1Cl | 2.1 | ? | . | -26.9% | . | -4.8%
CC1CCC2=NN(C(=O)c3ccco3)C(O)(C(F)(F)F)C2C1 (centres undefined) | -2.8 | -12.3% | 12.3 | -19.1% | 1.0 | .
c1ccc(C(c2ccccc2)c2noc(CN3CCN(CC4CC4)CC3)n2)cc1 | -20.9 | ? | -19.3 | 14.6µM* | -63.0* | -0.3%
Cc1cccc(NC(=O)CSc2nc3ccccc3c(=O)n2C)c1 | 11.0 | ? | -70.7* | ? | 28.3 | .
COc1cc(-c2nnc(SCCOc3ccc(C)c(Cl)c3)o2)cc(OC)c1OC | 0.8 | ? | . | ? | . | -14.5%
O=S(=O)(c1ccc(NC(=S)N2CCCCC2)cc1)N1CCCCC1 | 1.7 | ? | 29.9 | ? | 77.3 | 0.1%
CCC(=O)N1CCc2cc(S(=O)(=O)CCC(=O)NCc3cccc(OC)c3)ccc21 | -4.0 | ? | -24.9 | ? | -3.0 | 3.0%

Screening results from PubChem.
